Experimental data: PubChem BioAssay AID1159580 (chemical genetic matrix, 2015)
“And” between values parts separate entries of the source, which are not always exact repeats. Identical values can stand only once. The whole screen tested about 5,500 compounds, of which about 2,000 (36%) were called active. Another 18% or so got no clear call; they are omitted. No stated cut-off is given here; in the data, active means normalized growth mostly below about 0.91 (no sharp cut-off); inconclusive means no clear call, values can overlap the other calls; inactive means mostly above about 0.92. The list shows a part of the results.

Experiment: chemical genetic growth profiling, strain panel (AID 1159580);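 further: tested at 20 µM; growth read once vehicle control cultures reached saturation at 30 °C; 1 = growth at the plate median or of vehicle wells; lower values mean less growth of the strain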
Settings: S. cerevisiae deletion strains, growth OD

Measured: normalized growth

O=C(O)/C=C/c1ccc(O)c(O)c1
inactive: locus YAL021C, strain ccr4, hits give low values 0.981 | locus YAL026C, strain drs2, hits give low values 1 | locus YAL030W, strain snc1, hits give low values 1 | locus YAL040C, strain CLN3, hits give low values 1.02 | locus YBL061C, strain skt5, hits give low values 0.996 | locus YBR009C, strain hhf1, hits give low values 0.995 | locus YBR021W, strain FUR4, hits give low values 1.01 | locus YBR023C, strain chs3, hits give low values 1 | locus YBR171W, strain sec66, hits give low values 1 | locus YBR229C, strain ROT2, hits give low values 1.01 | locus YBR231C, strain swc5, hits give low values 1 | locus YBR279W, strain paf1, hits give low values 0.995 | locus YCL011C, strain gbp2, hits give low values 1.01 | locus YCL016C, strain dcc1, hits give low values 1 | locus YCL029C, strain bik1, hits give low values 1.01 | locus YCL061C, strain MRC1 (second series), hits give low values 1.01 | locus YCL061C, strain MRC1, hits give low values 1 | locus YCL069W, strain vba3, hits give low values 1 | locus YCR088W, strain abp1, hits give low values 1 | locus YDL005C, strain med2, hits give low values 1 | locus YDL035C, strain GPR1, hits give low values 1.02 | locus YDL040C, strain nat1, hits give low values 1 | locus YDL074C, strain BRE1, hits give low values 1.05 | locus YDL101C, strain DUN1, hits give low values 1.01 | locus YDL134C, strain PPH21, hits give low values 1 | locus YDL185W, strain tfp1, hits give low values 1 | locus YDL192W, strain arf1, hits give low values 1 | locus YDR001C, strain nth1, hits give low values 1 | locus YDR069C, strain doa4, hits give low values 1.01 | locus YDR101C, strain arx1, hits give low values 1 | locus YDR137W, strain rgp1, hits give low values 0.998 | locus YDR150W, strain NUM1, hits give low values 1.01 | locus YDR159W, strain sac3, hits give low values 1 | locus YDR162C, strain NBP2, hits give low values 1 | locus YDR195W, strain ref2 0.977 | locus YDR297W, strain sur2, hits give low values 1.01 | locus YDR318W, strain mcm21, hits give low values 1 | locus YDR334W, strain swr1, hits give low values 0.993 | locus YDR335W, strain msn5, hits give low values 0.99 | locus YDR388W, hits give low values 1.01 | locus YDR392W, strain spt3, hits give low values 1.03 | locus YDR502C, strain sam2, hits give low values 0.996 | locus YEL003W, strain gim4, hits give low values 1.01 | locus YEL037C, strain rad23, hits give low values 0.991 | locus YEL061C, strain CIN8 (second series), hits give low values 1 | locus YEL061C, strain CIN8, hits give low values 1.01 | locus YER002W, strain NOP16, hits give low values 1.02 | locus YER015W, strain faa2, hits give low values 1 | locus YER016W, strain bim1, hits give low values 1.01 | locus YER110C, hits give low values 1.02 | locus YER111C, strain swi4, hits give low values 0.981 | locus YER155C, strain BEM2 (second series), hits give low values 1.03 | locus YER155C, strain BEM2, hits give low values 1 | locus YER167W, strain BCK2, hits give low values 1.02 | locus YFR010W, strain ubp6, hits give low values 1 | locus YGL078C, strain dbp3, hits give low values 0.997 | locus YGL086W, strain mad1, hits give low values 1.03 | locus YGL167C, strain pmr1, hits give low values 1 | locus YGL173C, strain kem1, hits give low values 1 | locus YGL227W, strain vid30, hits give low values 1.01 | locus YGL240W, strain doc1, hits give low values 1 | locus YGL248W, strain PDE1, hits give low values 0.999 | locus YGL253W, strain hxk2, hits give low values 1 | locus YGR078C, strain PAC10, hits give low values 1 | locus YGR135W, strain pre9, hits give low values 1.01 | locus YGR229C, strain SMI1, hits give low values 1.01 and 1.04 | locus YGR252W, strain gcn5, hits give low values 0.981 | locus YHR013C, strain ard1, hits give low values 0.993 | locus YHR027C, strain rpn1, hits give low values 0.992 | locus YHR030C, strain SLT2, hits give low values 1.01 | locus YHR079C, strain IRE1 (second series), hits give low values 1.03 | locus YHR079C, strain IRE1, hits give low values 0.993 | locus YHR094C, strain hxt1, hits give low values 1.01 | locus YHR129C, strain ARP1, hits give low values 1.02 | locus YHR142W, strain chs7, hits give low values 1.01 | locus YHR200W, strain rpn10, hits give low values 1.03 | locus YIL066C, strain RNR3, hits give low values 1.01 | locus YIL073C, strain SPO22, hits give low values 1.04 | locus YIL125W, strain kgd1, hits give low values 1.01 | locus YIR030C, strain dcg1, hits give low values 1 | locus YJL092W, strain hpr5, hits give low values 1 | locus YJL095W, strain BCK1 (second series), hits give low values 0.994 | locus YJL095W, strain BCK1, hits give low values 0.996 and 1.01 | locus YJL115W, strain asf1, hits give low values 0.991 | locus YJL129C, strain trk1, hits give low values 1 | locus YJL134W, strain LCB3, hits give low values 1.01 | locus YJL154C, strain vps35, hits give low values 0.999 | locus YJL164C, strain tpk1, hits give low values 1.01 | locus YJL166W, strain qcr8, hits give low values 1 | locus YJL168C, strain set2, hits give low values 1 | locus YJL187C, strain SWE1 (second series), hits give low values 1 | locus YJL187C, strain SWE1, hits give low values 0.998
